65 compounds from PubChem BioAssay AID902 (National Center for Advancing Translational Sciences (NCATS), 2007) can be followed below.

The campaign covered roughly 130,000 compounds. About 1,900 (1.5%) were called active. Another 5% or so got no clear call; they are omitted. Calls follow the shape of the dose curve; as a rule, active = well fitted cell-killing curve with a large enough effect; inconclusive = small, poorly fitted or top-dose-only effect; inactive = no such curve, though single readings can be large or run the other way. The list comes from a sample in which actives are over-represented; it also holds similar structures and randomly drawn compounds. Entries that show only a call come without a potency.
Potency is read from the fitted curve at half-maximal effect.

The nature of this test: qHTS Screen for Compounds that Selectively Target Cancer Cells with p53 Mutations: Cytotoxicity of p53ts Cells at the Nonpermissive Temperature. Also: nearly all actives have a fitted effect of over 55% in size. The conditions noted are these: H1299-p53A138V viability at 39C, ATP luminescence, 24 h; series mostly up to 46.1 µM. An excerpt: NIH Chemical Genomics Center [NCGC] NIH Molecular Libraries Screening Centers Network [MLSCN] MLSCN Grant: 1 X01 MH079844-01 Assay Submitter (PI): Dr. SUN, YI, University of Michigan NCGC Assay Overview: Synthetic Lethal Screen for Compounds to Kill Cancer Cells with p53 Mutation. Tumor suppressor gene p53 serves as a major cellular barrier against tumorigenesis. […] The goal of this screening is to identify small molecule probes that selectively kill cancer cells with mutations in p53. This screening was carried out using two lines of H1299 lung cancer cells. The H1299-p53 A138V line express a temperature sensitive p53 mutant (p53ts) in which the mutant p53 protein (A138V) is in the mutant confirmation when grown at 39C (the nonpermissive temperature) and in the wild type conformation when grown at 32C (the permissive temperature). A H1299-neo line (p53 null) grown at both 39C and 32C were used as counter-screens to filter out false positive associated with temperature shifting. The small molecular compounds that selectively target mutant p53-containing cancer cells were selected as candidate probes for further study. A cytotoxicity assay based on the measurement of ATP contents in cells was used in this screen. Concentration-responses of all the compounds in the library collection were determined in qHTS using the cell lines and temperature conditions as above.
NCGC Assay Protocol Summary: Both the H1299-p53A138V and H1299-neo cell lines were provided by Dr.Yi Sun, a PI at the University Michigan. The cells were maintained and cultured at 37C. The resuspended frozen cells were used to plate the cells in the 1536-well assay plates at a density of 600 cells per well in 5 ul medium. The assay plates with the cells were incubated at 37C for 16 to 30 hours before the experiments. The library compounds in DMSO solution were added to the cells in assay plates and incubated 24 hours at 39C (for mutant p53 conformation) or 32C (for normal p53 conformation as control). An ATP_lite assay kit (PerkinElmer) was used to determine the cell viability. Tomaxifen (100uM) was used as the positive control for cell killing. Data were normalized to the controls for basal activity (DMSO only) and 100% killing (100uM tamoxifen). AC50 values were determined from concentration-response data modeled with the standard Hill equation. P53 assay protocol: 1. Reagent; 5 uL H1299-p53A138V or H1299-neo cell cells/well 2. Time; overnight; 37C incubation 3. Compounds; 23 nL; 5.9 nM to 46 uM 4. Controls; 23 nL; Tamoxifen 100 uM 5. Time; 24 hr; 39C incubation 6. Reagent; 3 uL; ATP_Lite reagent 7. Time; 20 min; Room Temperature 8. Detection; Luminescence; Viewlux plate reader Keywords: p53, synthetic lethal, cancer, cell viability, cytotoxicity, H1299 cell line, luminescence, MLSMR, MLSCN, NIH Roadmap, qHTS, NCGC
On the technique in general: qHTS replaces the single test concentration by a dilution series.
With `O=C(O)Cc1ccc(NC(=O)c2cccs2)cc1`, the Potency entry is “inactive”.

On to `CCN(CC)C(=O)CSc1ncnc2c1cnn2-c1ccccc1`, for which the Potency entry is “inactive”. `COc1ccc(CCN(C)CCN2C(=O)c3ccccc3C2=O)cc1OC`: the Potency entry is “inactive”.

For `COc1ccc(C(=O)Nc2nncs2)c(OC)c1`, the Potency result was “inactive”.

In the case of `O=C(c1cccc(C(=O)N2CCc3ccccc32)n1)N1CCc2ccccc21`, the Potency entry is “inactive”. Under `CC(C)c1ccc(NC(=O)c2ccc(Cn3nc(N4CCN(c5ccccc5)CC4)ccc3=O)o2)cc1` stands “inactive”. The same measure for `CCOc1ccc(Nc2c(S(=O)(=O)c3ccccc3)cnc3ccccc23)cc1`: “inactive”. In the case of `CCC(=O)NC(=Nc1nc2ccccc2s1)NC(=O)CC`, the Potency was 10 µM (active). Regarding `CCCCNc1ccc(-c2nc(-c3ccncc3)no2)cc1[N+](=O)[O-]`, the Potency result was “inactive”. Turning to `COc1ccc(-c2nc(-c3ccccc3)no2)c(OC)c1`, the Potency is 6.31 µM (active). For the compound `CCc1ccc2oc(-c3ccc(N)cc3)nc2c1`, the Potency is 10 µM (active). As for `Cc1ccnc(NC(=O)c2ccc(NC(=O)c3ccco3)cc2)c1`, the Potency result was “inactive”. For the compound `CCOc1ccc(NC(=O)c2c(NC(=O)Cc3ccccc3)sc3c2CCCCC3)cc1`, the Potency was 10 µM (active). With `O=C(CN1C(=O)c2ccccc2S1(=O)=O)N1CCc2ccccc21`, the Potency was 2 µM (active). Take `O=C(CSc1nccn1Cc1ccc(F)cc1)NCc1ccccc1`: the Potency entry is “inactive”. On to `O=C(CCn1ccc2cc(S(=O)(=O)N3CCCC3)ccc21)NCc1cccc(Cl)c1`, for which the Potency result was “inactive”. On to `Cc1oc2ccc(O)c(CN3CCOCC3)c2c1C(=O)Nc1cccc(Cl)c1C`, for which the Potency entry was “inactive”. Consider `Cc1cccc(N2CCN(c3ccc(C(=O)O)cc3NC(=O)c3ccccc3F)CC2C)c1` (stereo not given), for which the Potency entry is “inactive”. For the compound `CC(C)c1ccc(NC(=O)c2cc(S(=O)(=O)N3CCc4ccccc4C3)ccc2F)cc1`, the Potency was 31.6 µM (active). As for `CC(NC(=O)c1cc(Sc2ccc(F)cc2F)nc2ccccc12)c1ccccc1` (stereo not given), the Potency entry was “inactive”. With `COc1ccc(Cn2c(C(=O)O)c(CNCCc3cccs3)c3ccc(OC)cc32)cc1`, the Potency result was “inactive”.

Take `O=C(/C=C/c1ccccc1)N1CCN(Cc2cc(=O)n3nc(-c4ccccc4F)sc3n2)CC1`: the Potency result is “inactive”. Take `CN(C(=O)CN1C(=O)CCSc2ccc(S(=O)(=O)N3CCCC3)cc21)c1ccccc1`: the Potency result was “inactive”. Under `Cn1c(-c2ccco2)nc2cc3ccccc3cc21` stands 1.26 µM (active); under `CCCCC(C(=O)OCC(=O)c1ccc(OC)cc1)N1C(=O)c2ccccc2C1=O` (stereo not given), “inactive”; under `CSc1oc(-c2cccs2)nc1S(=O)(=O)c1ccc(Br)cc1`, “inactive”. Turning to `CCOc1ccc(-c2nnc(-c3ccco3)o2)cc1`, the Potency is 12.6 µM (active).

Consider `COc1ccc(Cl)cc1NC(=O)CCC(=O)c1ccc(C)cc1`, for which the Potency result was “inactive”. Consider `N#Cc1ccccc1-c1ccc2ncnc(NCc3cccnc3)c2c1`, for which the Potency result was “inactive”.

In the case of `CCCc1[nH]nc2c1C(c1ccc(Br)s1)C(C#N)=C(N)O2` (stereo not given), the Potency result is “inactive”. The same measure for `c1coc(-c2nc3nc4ccccc4n3nc2-c2ccco2)c1`: “inactive”; for `COc1ccc(CNC(=O)c2ccc3c(c2)nc2n3CCOC2)c(OC)c1`: “inactive”; for `Cc1ccccc1NC(=O)CNc1ccccc1N1CCCCC1`: “inactive”. For the compound `Cc1ccccc1-n1c(C)cc(/C=C2\NC(=O)NC2=O)c1C`, the Potency is 8.91 µM (active). Take `O=C(CN1CCN(c2ccccn2)CC1)N1CCc2ccccc21`: the Potency entry was “inactive”.

`COc1ccc(CCN2C(=O)c3oc4cc(C)cc(C)c4c(=O)c3C2c2ccccc2F)cc1OC` (stereo not given): the Potency entry was “inactive”. For the compound `O=C(CSc1ncc(-c2ccccc2)[nH]1)Nc1ccc(F)cc1F`, the Potency entry is “inactive”.

For the compound `COc1ccc(CCNC(=O)c2cc3cccc4c3n2CC(C)S4)c(OC)c1OC` (stereo not given), the Potency result is “inactive”. As to `O=C(CC(c1cccs1)N1Cc2ccccc2C1=O)Nc1ccc(F)c(F)c1` (stereo not given), the Potency result was “inactive”. As to `O=C(CN1CCCCC1)N1c2ccccc2Sc2ccc(C(F)(F)F)cc21`, the Potency entry was “inactive”. On to `CCN(CC)c1cc(NC2CCCCC2)c2c3c(onc13)-c1ccccc1C2=O`, for which the Potency result is “inactive”. On to `Cc1ccc(F)cc1NC(=O)c1cccc(N(C)C)c1`, for which the Potency entry was “inactive”. With `CCOC(=O)c1ccc(NC(=O)c2nc(SCc3ccc(F)cc3)ncc2Cl)cc1`, the Potency result is “inactive”.

With `COc1c2c(cc3occ(-c4ccc5c(c4)OCO5)c(=O)c13)OC(C)(C)C=C2`, the Potency is 10 µM (active).

Take `O=C(NCC(c1ccc2c(c1)OCO2)N1CCN(c2ccccc2)CC1)C(=O)Nc1ccccc1F` (stereo not given): the Potency entry was “inactive”. Regarding `CCOc1ccc(N(Cc2ccccc2)C(=O)c2nc(S(C)(=O)=O)ncc2Cl)cc1`, the Potency was 3.98 µM (active). Under `COc1ccc2oc(-c3ccc(C)c(NC(=O)c4sc5ccccc5c4Cl)c3)nc2c1` stands “inactive”; under `O=C(c1ccc2c(c1)N(Cc1ccccc1)C(=O)c1ccccc1S2(=O)=O)N1CCCC1`, “inactive”; under `CCC(=O)Nc1cccc(C(=O)OCc2cc(=O)n3nc(CC)sc3n2)c1`, “inactive”.

As for `COC(=O)Cc1cc(=O)n(-c2nc3ccccc3s2)[nH]1`, the Potency result was “inactive”. Consider `O=C(Nc1cc(-c2nc3ccccc3o2)ccc1Cl)c1cc([N+](=O)[O-])ccc1N1CCOCC1`, for which the Potency result is “inactive”. Under `O=C(NCCCN1CCN(C2CCCCC2)CC1)Nc1ccccc1C(F)(F)F` stands “inactive”. Turning to `CCCCN(CCCNC(=O)c1cc(Nc2ccccc2OC)nc2ccccc12)c1ccccc1`, the Potency entry is “inactive”. Under `O=C(Nc1ncccn1)c1cccs1` stands “inactive”; under `Cc1cccc(C2CC(=O)Oc3c2c(=O)n(C)c2ccccc32)c1` (stereo not given), “inactive”. The same measure for `O=C(Nc1cccc(NC(=O)c2ccco2)c1)c1cnccn1`: “inactive”. The same measure for `CCc1ccc(-n2nc(C)c3c(C)cc(=O)n(CC(=O)Nc4ccc(F)cc4C)c32)cc1`: “inactive”; for `COc1ccc(-n2ncc3c(N4CCCc5ccccc54)ncnc32)cc1`: 10 µM (active). Regarding `Cc1cc(/C=N/n2cnnc2)c(C)n1-c1cccc(C(=O)O)c1`, the Potency entry was “inactive”. For `Cc1ccc(C(=O)N2CCCCCC2)cc1Br`, the Potency result was “inactive”. Under `Cc1cccc(C(=O)NCCc2nc3ccccc3n2Cc2ccccc2Cl)c1` stands “inactive”; under `Cc1cccc(-n2ccnc2SCC(=O)Nc2cc(C(F)(F)F)ccc2Cl)c1`, “inactive”. For the compound `Cc1ccccc1N1CC(c2nc3ccccc3[nH]2)CC1=O` (stereo not given), the Potency entry was “inactive”. Consider `O=S(=O)(c1ccc(C2CCCCC2)cc1)N1CCN(c2ccc(Cl)c(Cl)c2)CC1`, for which the Potency entry was “inactive”. Take `CCOC(=O)c1c(S(=O)(=O)N2CCCC(C(=O)NCc3cccc(C)c3)C2)c(C)n(C)c1C` (stereo not given): the Potency entry was “inactive”.
